50 sequences from the supplement of paper PMC11417369 can be followed below.

± gives the standard deviation of the averaged measurements. The full ranking holds about 25,000 sequences; the median of “ln(normalized median fluorescence intensity)” is about 7.9, and the highest 2% start at about 11. The entries come from a sample that favours the highest values as a whole.

For the test, the system named is PfAP2-I AP2 domain 3 (GST-tagged). As to the kind of experiment: gcPBM binding intensity (ln(normalized median fluorescence intensity)); higher = stronger DNA binding. The method, boiled down:
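Probes on an Agilent 4 × 180k array were primer-extended, double-stranded and 36 bp long, taken from intergenic genomic regions, with negative controls added. GST-tagged P. falciparum DNA-binding domains from E. coli, about 25 μg on average, were applied to the array for 1 h in 1× PBS containing 1% milk, 0.2 mg/ml BSA, 0.5% salmon testes DNA and 0.03% Triton X-100. Binding intensity, obtained after Alexa488 anti-GST antibody detection and a 488 nm scan, is the highest Masliner-normalised natural-log median intensity across replicate spots of either probe orientation.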
With “CTTTTTAAATTAAAATGTACAGAAAAATATTATTAT [XGTACX_site8760]”, the “gcPBM binding intensity (ln)” value was found to be 7.72 ± 0.69.

For the sequence “ATATGTACGCAAGGTGCACACTGGTGCATTAAAAAA [CACACA_site1801]”, the “gcPBM binding intensity (ln)” value was 12.1 ± 0.21.

As to “TAAACAAATAAATATTGTACATTTTTTCCTTTTAAT [XGTACX_site5594]”, the “gcPBM binding intensity (ln)” value stood at 7.38 ± 0.39.

As to “AAATAAAAATTAAAAAAATAGAAACGAATTGAATGC [TGCATGCA_negctrl_site365]”, the “gcPBM binding intensity (ln)” value came out at 7.83 ± 0.64.

For “ATATGCACTCATTGTGCACACGCATATTACGAAAAG [CACACA_site2637]”, the “gcPBM binding intensity (ln)” value came out at 11 ± 0.35.

Regarding “TAAATCAAAATAATTTAACACACAATTTTAATACTG [CACACA_site8744]”, the “gcPBM binding intensity (ln)” value is 7.34 ± 0.54.

Turning to “TTATTAAATATAAATATGTATCTTTTATGTTATATT [CACACA_negctrl_site306]”, the “gcPBM binding intensity (ln)” value came out at 7.29 ± 0.44.

“ATTAATATATAACGTGCACACACACCGTTACGTATG [CACACA_site8543]”: the “gcPBM binding intensity (ln)” value came out at 10.3 ± 0.35.

Regarding “ATTTTTATTTTATATACACACAATAATAATATAATA [CACACA_site4015]”, the “gcPBM binding intensity (ln)” value worked out at 7.83 ± 0.43.

In the case of “GTTCATAAATTAAACACACACACACCCCTGGATACC [CACACA_site3331]”, the “gcPBM binding intensity (ln)” value came out at 9.115 ± 0.021.

Consider “AGTTATAAACATATGTGTACTTATAAAAACATATAG [XGTACX_site3268]”, for which the “gcPBM binding intensity (ln)” value was found to be 7.87 ± 0.47.

For the sequence “AATTAATGGTTAAAGGTGCACAATACATATATTACA [GTGCAC_site9943]”, the “gcPBM binding intensity (ln)” value turned out to be 11.32 ± 0.035.

As to “TAATTTTCAATAATTTGTACATAATTTTTATAAATT [XGTACX_site8133]”, the “gcPBM binding intensity (ln)” value was found to be 7.49 ± 0.3.

As to “AGGAAAATTTTATTTGCACACATTATTACGTCTAAA [CACACA_site2337]”, the “gcPBM binding intensity (ln)” value was found to be 9.9 ± 0.4.

As for “AATTTAATATAATGCACACATAAAACAAAAACAAAA [CACACA_site529]”, the “gcPBM binding intensity (ln)” value amounted to 10.8 ± 0.72.

Consider “AAGAGAGAGAAATATGCACACATAAGGGAAATAAAT [CACACA_site8300]”, for which the “gcPBM binding intensity (ln)” value was determined as 8.895 ± 0.049.

Turning to “TTTATTTATTAATACACACACACACCCCCACAAAAT [CACACA_site240]”, the “gcPBM binding intensity (ln)” value amounted to 9.96 ± 0.2.

With “TTTTTTTTTTTTTTGTGTACTAATATTATAAATTTT [XGTACX_site4405]”, the “gcPBM binding intensity (ln)” value is 8.14 ± 0.3.

In the case of “GTATAGAGAAAAAACTGTACTTTATATAAATATTTA [XGTACX_site3972]”, the “gcPBM binding intensity (ln)” value was determined as 7.53 ± 0.3.

For “TGTTGGCAGGTGAATGCATGCATATAAGTCTATCTG [TGCATGCA_site781]”, the “gcPBM binding intensity (ln)” value was found to be 8.02 ± 1.1.

In the case of “ATAGAACTATATTGCACACATAATATATATATATAT [CACACA_site3189]”, the “gcPBM binding intensity (ln)” value turned out to be 10.5 ± 0.52.

Turning to “TTTTACAAAATAAAAATATAGAATACGGTAAATTAT [GTGCAC_negctrl_site40]”, the “gcPBM binding intensity (ln)” value came to 7.87 ± 0.73.

As for “CTTATATTAATTATTACACACATATTTATAAATGCA [CACACA_site6501]”, the “gcPBM binding intensity (ln)” value was determined as 8.07 ± 0.47.

Turning to “TAATAATTATTGCACGCACACAAAAACCTATAGATT [CACACA_site2931]”, the “gcPBM binding intensity (ln)” value was found to be 11 ± 0.67.

Turning to “ATTAATTTTATATATGCACACAAAATATGTTCATAT [CACACA_site9350]”, the “gcPBM binding intensity (ln)” value turned out to be 9.13 ± 0.099.

As to “AATAACAAAATATTAACACACATAACATATTATAAA [CACACA_site2803]”, the “gcPBM binding intensity (ln)” value was 7.55 ± 0.47.

In the case of TTGTTCTTTTGAAAGGTGCAAAAGAAAAATAATTAA, the “gcPBM binding intensity (ln)” value stood at 11.1 ± 0.54.

As for “ATTATGTATACATAAACACACATATATATAAAAAAA [CACACA_site262]”, the “gcPBM binding intensity (ln)” value was determined as 7.92 ± 0.64.

On to “ATACAATTTATTTTAACACACGAATGAATTGATTAT [CACACA_site4160]”, for which the “gcPBM binding intensity (ln)” value stood at 7.76 ± 0.63.

Turning to “AATATTGTATATAATAAACACACAATATTAAAAATA [CACACA_site8262]”, the “gcPBM binding intensity (ln)” value stood at 7.57 ± 0.39.

In the case of “TTTTTTTTTTTTTTGGTGCACATAGAAATTCTAAAA [GTGCAC_site9809]”, the “gcPBM binding intensity (ln)” value was determined as 10.9 ± 0.6.

Take “AAGAAAATATAACAAAGTAAAAACATATTATATATA [TGCATGCA_negctrl_site248]”: the “gcPBM binding intensity (ln)” value was determined as 7.34 ± 0.34.

With “TTCTGACCAATGCTATAAAATAATACAAAAGAAAAA [GTGCAC_negctrl_site3]”, the “gcPBM binding intensity (ln)” value is 7.83 ± 0.35.

As to “TTATGTTCTTTAAAACCACACACCCCCCAACCCCCC [CACACA_site8742]”, the “gcPBM binding intensity (ln)” value was found to be 10.9 ± 0.44.

“TTGTGTGAGCAAGTAGTGCATAATATAAATAAAAAA [GTGCAC_site9802]”: the “gcPBM binding intensity (ln)” value is 11.2 ± 0.54.

Turning to “AAAAATATAATATAATGTACACATAAACAAAAAAAA [XGTACX_site3658]”, the “gcPBM binding intensity (ln)” value is 7.92 ± 0.57.

With “TATTTATAAATGAACACACACGCAATTTGAATCGAA [CACACA_site3371]”, the “gcPBM binding intensity (ln)” value was 8.04 ± 0.46.

In the case of “TATATATATATGTGCACACATATATAATATGTATAA [CACACA_site715]”, the “gcPBM binding intensity (ln)” value worked out at 10.1 ± 0.42.

As for “CTCATAGTTGGGTGCACACAAAAAATTAAAAAAATA [CACACA_site3032]”, the “gcPBM binding intensity (ln)” value is 11.1 ± 0.81.

With TTCATTTTATTTTAAGTGCATATTTTTATTTTTTTG, the “gcPBM binding intensity (ln)” value worked out at 8.82 ± 0.099.

Regarding GTTGAAATAAAATTAGTGCATATATAAATATATATA, the “gcPBM binding intensity (ln)” value worked out at 10.2 ± 0.17.

With CCACGAGAATATATAGTGCATAATAATTTTTTTTTG, the “gcPBM binding intensity (ln)” value is 11.1 ± 0.4.

On to “TATATATATATATTCACACATAAAAATAAAATAAAA [CACACA_site4774]”, for which the “gcPBM binding intensity (ln)” value turned out to be 9.2 ± 0.13.

Turning to “CTTTATAAAATAAGAGTGCGTTATATTGAATTGTAT [GTGCAC_site9390]”, the “gcPBM binding intensity (ln)” value stood at 10.9 ± 0.6.

With “CTTTGTAGTATATTAACACACAACTGTTTATAATAT [CACACA_site6038]”, the “gcPBM binding intensity (ln)” value came to 7.77 ± 0.54.

For the sequence “TATATTATTATATATTGTACTTTTTATATTTGCATT [XGTACX_site2978]”, the “gcPBM binding intensity (ln)” value is 7.72 ± 0.49.

As for “CACGAACACAAACACAAACACACATCATATATATAT [CACACA_site1322]”, the “gcPBM binding intensity (ln)” value amounted to 9.25 ± 0.16.

“AATTTATAAGAATAAAGTACTAAAGATACAACTTTA [XGTACX_site7153]”: the “gcPBM binding intensity (ln)” value was 7.53 ± 0.4.

For “TGAACAGACAAATACACACACTCAAAAAAAAAAAAG [CACACA_site7287]”, the “gcPBM binding intensity (ln)” value is 7.68 ± 0.45.

With “AATAATATTTATTTTTGTACATATGTGCATTATAAA [XGTACX_site3682]”, the “gcPBM binding intensity (ln)” value came out at 11 ± 0.98.
